Key:
[1] = test system: Schistosoma mansoni schistosomula (LE); assay: XTT viability relative to DMSO control; higher = more viable (less active); settings: 72 h; 10 µM
Description: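 XTT/PMS was then added for a further 24 h (72 h total) and A450 was read. % viability = (sample - heat-killed control)/(DMSO control - heat-killed control) x 100, from duplicate wells in two independent experiments.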

[2] = test system: Schistosoma mansoni schistosomula (NMRI); assay: phenotypic severity score (0-4); higher = more antischistosomal effect, active = 2 or more; settings: 10 µM
[3] = test system: Schistosoma mansoni schistosomula (Liberian); assay: drug effect (1 - score/DMSO control score) (fraction); higher = more antischistosomal effect, active = 0.5 or more; extreme values may be limits of the assay; settings: 10 µM
How it was run: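 Schistosomula of the Liberian strain of Schistosoma mansoni were mechanically transformed from cercariae, pre-incubated for at least 12 h, and placed at 50 per well in flat-bottom 96-well plates with Medium 199 containing 5% FCS. Compounds were tested in duplicate at 10 µM at 37 °C and 5% CO2, alongside wells holding 0.1% DMSO. Parasites were scored visually at 10× after 24, 48 and 72 h on a quarter-point scale running from 3 (normal) to 0 (dead). Drug effect came from the mean test-well score relative to the mean DMSO-well score, with negative values set to zero and plates accepted only when the DMSO wells averaged at least 2.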
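Throughout, for phenotypic severity score (0-4): visual microscopic scoring of shape, motility and density changes versus 0.5% DMSO solvent controls, one point per descriptor, degeneracy or death scored 4, mean of duplicate wells.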

SMILES	XTT viability [1] [%]	phenotypic severity score ([2]; 24 h)	phenotypic severity score ([2]; 48 h)	phenotypic severity score ([2]; 72 h)	drug effect ([3]; 24 h)	drug effect ([3]; 48 h)	drug effect ([3]; 72 h)
Cc1nn2c(=O)c3c([nH]c2c1-c1ccc(Cl)cc1)CCCC3	101	0 (inactive)	0 (inactive)	0 (inactive)	0.136 (inactive)	0.2 (inactive)	0.127 (inactive)
Clc1ccc(CN2CCN(C3=NCCN3)CC2)cc1Cl	81.9	1 (inactive)	0 (inactive)	0 (inactive)	0.1 (inactive)	0.0556 (inactive)	0.125 (inactive)
CCOC(=O)c1noc(N)c1-c1ccccc1	94.1	0 (inactive)	0 (inactive)	0 (inactive)	0.05 (inactive)	0.0811 (inactive)	0.0909 (inactive)
O[C@@H](c1cc(C(F)(F)F)nc2c(C(F)(F)F)cccc12)[C@H]1CCCCN1	-0.139	4 (active)	4 (active)	4 (active)	0.955 (active)	1 (active)	1 (active)
CC[C@@H]([C@H](C)O)n1ncn(-c2ccc(N3CCN(c4ccc(OC[C@@H]5CO[C@@](Cn6cncn6)(c6ccc(F)cc6F)C5)cc4)CC3)cc2)c1=O	88.8	3 (active)	4 (active)	4 (active)	0.2 (inactive)	0.243 (inactive)	0.556 (active)
Clc1cccc(CO[C@H]2CCc3ccccc3[C@@H]2n2ccnn2)c1	80.7	3 (active)	4 (active)	4 (active)	< 0 (inactive)	0.1 (inactive)	0.158 (inactive)
CCOc1ccc(-c2nc(CNCCc3ccc(F)cc3)cs2)cc1		0 (inactive)	0 (inactive)	0 (inactive)	0.273 (inactive)	0.4 (inactive)	0.632 (active)
C[C@H]1c2cccc(O)c2C(=O)C2=C(O)[C@]3(O)C(=O)C(C(N)=O)=C(O)[C@@H](N(C)C)[C@@H]3[C@@H](O)[C@@H]21	165	0 (inactive)	0 (inactive)	0 (inactive)	0.2 (inactive)	0.297 (inactive)	0.222 (inactive)
CCC(C)NC(=O)c1ccc(NC(=O)C2(c3ccccc3)CCCC2)cc1 (stereo not drawn)	90.6	0 (inactive)	0 (inactive)	0 (inactive)	0.05 (inactive)	0.027 (inactive)	0.0303 (inactive)
COc1cccc(OC)c1C(=O)Nc1ccc(Cl)c(-c2nc3ccccc3s2)c1	108	2 (active)	2 (active)	2 (active)	0.4 (inactive)	0.5 (active)	0.625 (active)
O=C1Nc2ccc(Br)cc2C12NCCc1c2[nH]c2ccccc12 (stereo not drawn)	109	0 (inactive)	0 (inactive)	0 (inactive)	0.05 (inactive)	0.0811 (inactive)	0.167 (inactive)
COc1ccccc1CNC(=O)c1cc(C2CC2)nc2c1cnn2C(C)C	38.4	0 (inactive)	0 (inactive)	0 (inactive)	0.2 (inactive)	0.459 (inactive)	0.667 (active)
Nc1ncc(Br)cc1-c1nc2cc(Cl)cnc2[nH]1	131	0 (inactive)	0 (inactive)	0 (inactive)	0.1 (inactive)	0.111 (inactive)	0.188 (inactive)
COc1ccc(Cn2cnc3c(-c4ccco4)nc(Cl)nc32)cc1	98.6	0 (inactive)	0 (inactive)	0 (inactive)	0.105 (inactive)	0.0556 (inactive)	0.125 (inactive)
Cc1ccc2nc(C)c(-c3ccn(Cc4ccccc4)n3)n2c1	95.7	3 (active)	4 (active)	4 (active)	< 0 (inactive)	< 0 (inactive)	0.111 (inactive)
CCCn1c(CNc2ccccc2O)nc2ccccc21	337	0 (inactive)	0 (inactive)	0 (inactive)	0.136 (inactive)	0.2 (inactive)	0.182 (inactive)
Cn1c(=O)c2c(S(C)(=O)=O)snc2n(C)c1=O		4 (active)	4 (active)	4 (active)	1 (active)	1 (active)	1 (active)
c1ccc(Oc2ccc(-c3cc(C4CCOCC4)[nH]n3)cc2)cc1	98.4	0 (inactive)	0 (inactive)	0 (inactive)	0.182 (inactive)	0.35 (inactive)	0.127 (inactive)
COc1ccc(-c2nnc3ccc(-c4cccc(C(C)C)c4)cn23)cc1OC	14.7	0 (inactive)	2 (active)	0 (inactive)	0.1 (inactive)	0.167 (inactive)	0.278 (inactive)
Cc1cnc(CCNC(=O)c2cc(-c3ccc(Cl)cc3)cs2)[nH]1	79.7	1 (inactive)	1 (inactive)	0 (inactive)	0.136 (inactive)	0.45 (inactive)	0.509 (active)
O=C(c1ccco1)N(CCCn1ccnc1)c1nc2c(Cl)cccc2s1	46.4	0 (inactive)	0 (inactive)	0 (inactive)	0.0909 (inactive)	0.4 (inactive)	0.4 (inactive)

SMILES	XTT viability [1] [%]	phenotypic severity score ([2]; 24 h)	phenotypic severity score ([2]; 48 h)	phenotypic severity score ([2]; 72 h)	drug effect ([3]; 24 h)	drug effect ([3]; 48 h)	drug effect ([3]; 72 h)
CC(=O)N1CCc2cc3nc(C)cc(C)c3cc21	112	0 (inactive)	0 (inactive)	0 (inactive)	0.2 (inactive)	0.111 (inactive)	0.0625 (inactive)
O=C(c1ccc(F)cc1)N(CCNc1ccccc1)c1ccccc1	126	1 (inactive)	0 (inactive)	1 (inactive)	0.135 (inactive)	0.167 (inactive)	0.25 (inactive)
COc1ccc(S(=O)(=O)Nc2ccc(CN3CCN(C(=O)c4cccc(C#N)c4)CC3)cc2)cc1		0 (inactive)	0 (inactive)	1 (inactive)	0.1 (inactive)	0.111 (inactive)	0.188 (inactive)
CCOC(=O)c1cc(-c2csc(Nc3c(C)cc(C)cc3C)n2)on1	95.6	1 (inactive)	1 (inactive)	0 (inactive)	0.182 (inactive)	0.3 (inactive)	0.291 (inactive)
CC(C)(C)n1nc(Cc2cccc3ccccc23)c2c(N)ncnc21	85.5	0 (inactive)	0 (inactive)	0 (inactive)	0.15 (inactive)	0.222 (inactive)	0.625 (active)
CC1CCCN(C(=O)C(C)Nc2cc(Cl)ccc2N2CCOCC2)C1 (stereo not drawn)	137	0 (inactive)	0 (inactive)	0 (inactive)	0.15 (inactive)	0.222 (inactive)	0.375 (inactive)
Cc1ccc(S(=O)(=O)n2cc(-c3ccnc(N)c3)c3cc(Br)cnc32)cc1	4.55	2 (active)	3 (active)	3 (active)	0.45 (inactive)	0.568 (active)	0.515 (active)
O=C(NCCc1c[nH]c2ccccc12)c1cc2ccccc2oc1=O		1 (inactive)	0 (inactive)	0 (inactive)	0.182 (inactive)	0.4 (inactive)	0.455 (inactive)
CC(C)(C)c1cnc(NC(=O)c2ccccc2O)s1		0 (inactive)	1 (inactive)	1 (inactive)	1 (active)	1 (active)	1 (active)
COc1ccc(-c2cnc3cnc(-c4cccc(OC(C)C)c4)cn23)cc1	39	2 (active)	4 (active)	4 (active)	0.0455 (inactive)	< 0 (inactive)	0.105 (inactive)
Cn1ccnc1CNCCS(=O)(=O)c1cccc(Nc2ccc(-c3cccc(F)c3)cn2)c1		0 (inactive)	0 (inactive)	0 (inactive)	0.1 (inactive)	0.0556 (inactive)	0.125 (inactive)
Cc1cc(C)n2nc(C(=O)Nc3cc(C(F)(F)F)ccc3N3CCOCC3)nc2n1	73.3	0 (inactive)	0 (inactive)	0 (inactive)	0.05 (inactive)	0.135 (inactive)	0.222 (inactive)
N#Cc1nc(-c2ccccc2)oc1S(=O)(=O)c1ccc(Cl)cc1	-7.61	0 (inactive)	0 (inactive)	1 (inactive)	1 (active)	1 (active)	1 (active)
COc1ccc(OC)c(NCc2ccc3nc(N)nc(N)c3c2Cl)c1	109	0 (inactive)	2 (active)	0 (inactive)	< 0 (inactive)	0.05 (inactive)	0.278 (inactive)
Nc1nc2ccc(-c3cncc(Oc4ccc(F)cc4)c3)cc2[nH]1	111	2 (active)	1 (inactive)	1 (inactive)	0.3 (inactive)	0.556 (active)	0.688 (active)
Cc1cc(NCC(C)C)c2n[nH]c(-c3ccccc3)c2n1	92.7	0 (inactive)	0 (inactive)	0 (inactive)	0.105 (inactive)	0.111 (inactive)	0.0625 (inactive)
COC(=O)Nc1nc2cc(C(=O)c3ccccc3)ccc2[nH]1	71.1	0 (inactive)	0 (inactive)	0 (inactive)	0.15 (inactive)	0.189 (inactive)	0.278 (inactive)
CC(C)C(NC(=O)Cc1cccc2ccccc12)C(=O)Nc1cccc(C#N)c1 (stereo not drawn)	68.8	0 (inactive)	0 (inactive)	0 (inactive)	0.15 (inactive)	0.222 (inactive)	0.333 (inactive)
CNC(=O)c1nn(C)c2c1C(C)(C)Cc1cnc(Nc3ccc(N4CCN(C)CC4)cc3)nc1-2	157	3 (active)	4 (active)	4 (active)	0.364 (inactive)	0.8 (active)	0.891 (active)
COc1ccc(C2=NN(C3CCCCCC3)C(=O)[C@@H]3CC=CC[C@H]23)cc1OCCCCOc1ccc(-c2nn[nH]n2)cc1	31	2 (active)	0 (inactive)	0 (inactive)	0.35 (inactive)	0.568 (active)	0.667 (active)
COC(=O)c1cccc2oc(-c3cccc(OC)c3NC(=O)c3cc(-c4ccccc4)on3)nc12	88.1	0 (inactive)	0 (inactive)	0 (inactive)	0.351 (inactive)	0.333 (inactive)	0.312 (inactive)
